Artemis inh: Artemis endonuclease inhibitors, primary screen, biochemical, fluorescence intensity, FAM/BHQ-1 hairpin substrate | 30,000 compounds, 0.78% hits | inhibition, % at 10 µM | AID 686954, 2013 | recombinant Artemis, quenched FAM hairpin cleavage fluorescence;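 active = at 10 µM dose, at least 30% inhibition, measured as corrected fluorescence normalized to stimulator and neutral control wells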
Target sequence (Q96SD1 whole entry, looked up): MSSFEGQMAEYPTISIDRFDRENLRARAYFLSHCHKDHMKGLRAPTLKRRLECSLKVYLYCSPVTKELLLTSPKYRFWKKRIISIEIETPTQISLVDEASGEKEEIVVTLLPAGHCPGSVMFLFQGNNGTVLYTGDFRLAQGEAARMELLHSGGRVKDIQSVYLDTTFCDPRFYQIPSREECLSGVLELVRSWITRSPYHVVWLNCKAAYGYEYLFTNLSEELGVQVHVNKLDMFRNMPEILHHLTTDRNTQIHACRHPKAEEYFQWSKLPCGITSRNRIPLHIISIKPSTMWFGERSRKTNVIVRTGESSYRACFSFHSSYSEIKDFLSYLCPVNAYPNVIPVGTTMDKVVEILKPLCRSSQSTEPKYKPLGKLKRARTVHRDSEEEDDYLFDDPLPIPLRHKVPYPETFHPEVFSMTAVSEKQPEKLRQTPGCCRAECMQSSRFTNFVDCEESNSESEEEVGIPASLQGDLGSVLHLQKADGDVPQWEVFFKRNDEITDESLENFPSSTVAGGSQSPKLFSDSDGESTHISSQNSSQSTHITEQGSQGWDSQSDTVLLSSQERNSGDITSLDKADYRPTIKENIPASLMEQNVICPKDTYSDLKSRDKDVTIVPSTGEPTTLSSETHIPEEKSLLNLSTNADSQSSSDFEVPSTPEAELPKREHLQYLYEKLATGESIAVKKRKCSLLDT
An asterisk follows results filed as active. This is one part of a sample in which hits are shown more often than they occur.

SMILES	Artemis inh
CCCN(CC1CC1)c1nc(N)c2c(N)nc(OC)cc2c1C#N	48.6*
CCN1CCN(C(=O)CN2C(=O)c3cccc4cccc2c34)CC1	-10.1
Clc1ccc(CNc2nnnn2-c2ccccc2)c(Cl)c1	-8.6
Cc1ccccc1Nc1cc2ccccc2c(=O)[nH]1	31.0*
CSC1=NCCN1C(=O)c1c(F)cccc1F	8.2
CCc1ccc2[nH]c(=O)c(CN(Cc3ccccc3)Cc3nnnn3Cc3ccco3)cc2c1	21.1
O=c1c(O)c(-c2ccc3c(c2)OCO3)oc2ccccc12	5.1
CCCCC1(C)OC(=O)C(=Cc2ccc(N(C)C)cc2)C(=O)O1 (stereo not drawn)	-4.3
Cc1ccc(-c2cc(C(=O)NCc3ccco3)c3ccccc3n2)s1	3.2
CCOC(=O)C1CCCN(Cc2nc(N)nc(Nc3ccc(Cl)cc3)n2)C1 (stereo not drawn)	33.6*
O=C(Nc1ccc(Cl)cc1)c1ccc2c(c1)OCO2	-4.7
Cc1ccc2c(n1)sc1c(N)ncnc12	0.4
COc1ccc(N/C(N)=N/c2nc(CSc3ccc(C)cc3)cc(=O)[nH]2)cc1	14.2
Brc1ccc(-c2cnnc(N3CCCC3)n2)cc1	-12.4
COC(=O)C(/C=N/OCc1ccc([N+](=O)[O-])cc1)NC(=O)c1cccc(Cl)c1 (stereo not drawn)	8.3
COC(=O)c1[nH]c(=O)c2ccccc2c1O	27.7
O=C(Nc1c(C(=O)Nc2cccc3ccccc23)cnn1-c1ccccc1)c1ccco1	9.7
COC(=O)C1=C(C)NC(=O)NC1c1cccc(OC)c1OCc1ccccc1 (stereo not drawn)	-3.3
O=C(Nc1cccc(C(F)(F)F)c1)c1ccc2nc(-c3ccco3)c(-c3ccco3)nc2c1	41.8*
c1coc(CNc2nc(N3CCCCC3)nc3ccccc23)c1	5.7
CC(C)N(O)C(=O)NC(C)(C)C	0.6
Cc1ccc(C)n1-c1sccc1C(=O)O	32.8*
O=c1cc(-c2ccccc2)nc2nc(-c3ccccc3)[nH]n12	5.1
COc1ccc(C(=O)NCCc2c[nH]c3ccccc23)cc1S(=O)(=O)N1CCOCC1	0.9
O=c1[nH]c2cc3c(cc2cc1CN(Cc1ccccc1)Cc1nnnn1Cc1ccco1)OCCO3	27.0
SMILES	Artemis inh
Cc1cccc(C)c1OCC(=O)N/N=C/c1ccc2c(c1)OCO2	-5.3
NC(=O)C1CCN(C(c2ccccc2Cl)c2nnnn2Cc2ccc3c(c2)OCO3)CC1 (stereo not drawn)	-1.1
COc1cc2ccccc2cc1C(=O)Nc1cccnc1	-1.3
O=C(c1ccccc1-c1ccccc1)N1CCCC1	-10.7
Cc1ccccc1NC(=O)CN1C(=O)S/C(=C\c2cccn2-c2cccc(C(=O)O)c2)C1=O	22.4
O=C(CC1CCCCC1)Nc1ncn[nH]1	-1.7
Cn1cccc1/C=N/n1c(-c2ccccc2)n[nH]c1=S	-1.0
CO/N=C(/CS(=O)(=O)c1ccc(C)cc1)c1ccc(OC)cc1	2.2
CCOc1cccc(C(=O)NC(=S)Nc2ccc(N3CCCC3)cc2)c1	42.9*
O=C(c1ccc2c3c(cccc13)C(=O)N(O)C2=O)N1CCCCC1	47.4*
O=C(/C=C/c1ccco1)NC(=S)Nc1ccc(Cl)cn1	-3.6
CC1CCCCN1C(=O)c1ccc(S(=O)(=O)N2CCCCC2C)cc1 (stereo not drawn)	-2.8
CCNC(=O)CN1c2cccc3cccc(c23)S1(=O)=O	8.2
O=C(COC(=O)c1cc(-c2ccco2)nc2ccccc12)NCc1ccc2c(c1)OCO2	22.8
CCOC(=O)C1=C(CSc2nc(C)ccc2C#N)OC(N)=C(C#N)C1c1cccc(OC)c1OC (stereo not drawn)	-8.8
O=c1cc(N2CCCCC2)c(-c2ccccc2)nn1Cc1c(Cl)cccc1Cl	22.1
COc1cccc(N=Nc2c(N)[nH]n3c(=O)cc(-c4ccccc4)nc23)c1	36.3*
OCCOCCn1c2ccccc2c2ccccc21	-4.9
CCOC(=O)c1ccc(Nc2nc(-c3cccnc3)nc3ccccc23)cc1	20.6
CCCCCCn1cnc2c(c1=O)c1nc3ccccc3nc1n2Cc1cccs1	0.1
Cc1ccc(-c2cc(C(=O)NCc3ccco3)c3ccccc3n2)o1	10.7
CCOC(=O)/C=c1\s/c(=C(\C#N)C(=O)OCC)n(-c2ccccc2)c1=O	31.1*
O=C(c1ccccc1-c1nc2ccccc2[nH]1)N1CCCCC1	0.4
CC1(C)CC(=O)C2=C(C1)c1c(ccc3ccccc13)NC2c1ccc(Br)o1 (stereo not drawn)	12.9
CCCCOc1ccc(NC(=O)CN2CCN(C(=O)OCC)CC2)cc1	0.1
SMILES	Artemis inh
O=C(Nc1nc(-c2ccccc2)c(-c2ccccc2)o1)c1ccc(F)cc1	9.9
CCOc1cccc(-c2nn3c(-c4cc(C)[nH]n4)nnc3s2)c1	5.7
CCC1CCCCN1S(=O)(=O)c1ccc(C(=O)Nc2nnc(-c3ccccc3Cl)o2)cc1 (stereo not drawn)	36.0*
COC(=O)c1c(-c2ccc3ccccc3c2)csc1NC(=O)Cc1ccc(OC)c(OC)c1	10.5
Cc1cccc(NC(=O)Cn2cnc3ccccc3c2=O)c1C	-4.5
C=CCSc1nc(NC)c2sccc2n1	-7.9
CCC(=O)N(C)/C=C1\Sc2ccccc2C1=O	-2.3
Cc1ccc(N=Nc2c(N)[nH]n3c(=O)cc(-c4ccccc4)nc23)cc1	47.7*
CCCCC(=O)Nc1ccc(N2CCCC2)cc1	44.3*
C=CCOC(=O)C(C#N)c1nc2ccccc2nc1N1CCN(c2ccccc2OC)CC1 (stereo not drawn)	12.3
Cc1cc(S(=O)(=O)Nc2nc(CN3CCOCC3)nc3sc4c(c23)CCCC4)ccc1F	-6.4
CNc1oc(-c2ccc(OCc3ccccc3)cc2)nc1C#N	1.9
C=CCNc1nc(N2CCCCC2)c(C#N)c2c1CN(Cc1ccccc1)CC2	18.7
CN(CCNC(=O)c1ccc(N2CCCC2=O)cc1)CCc1ccccc1	-1.4
O=C(N/N=C/C=C/c1ccccc1)c1cc2c(ccc3ccccc32)o1	19.8
Cc1[nH]n2c(=O)cc(C(C)(C)C)nc2c1-c1ccccc1	15.2
CC(C(=O)O)N1C(=O)/C(=C/C=C/c2ccco2)SC1=S (stereo not drawn)	39.7*
CC(=O)N(/N=C1\Sc2ccccc2C1=O)c1cccc(C)c1	36.0*
COc1ccc(-c2nnc(SCC(=O)Nc3sc4c(c3C#N)CCC4)n2CC2CCCO2)cc1 (stereo not drawn)	41.6*
CCN(CC)S(=O)(=O)c1ccc(NC(=O)CC(NC(C)=O)c2ccccc2)cc1 (stereo not drawn)	-0.7
O=C1c2ccccc2C(=O)c2c1ccc(C(=O)N1CCCCC1)c2NCCO	2.0
CCn1cc(/C=N/N=C2\CCC3C4CCc5cc(O)ccc5C4CC[C@]23C)c(C)n1 (stereo partly drawn)	4.3
CCOc1cc(-c2ccc(N)c(OCC)c2)ccc1N	5.4
COc1ccc(-n2c(SCC(=O)Nc3sc4c(c3C#N)CCCC4)nnc2-c2ccccc2OC)cc1	13.8
CC(C)Cn1c(N)c(C(=O)COC(=O)CC23CC4CC(CC(C4)C2)C3)c(=O)n(C)c1=O	8.2
COc1cc(/C=N/NC(=O)c2cnn3c(C)cc(-c4ccccc4)nc23)ccc1O	9.9
Cc1cc2c(=O)n(CC(=O)NCC(=O)N3CCN(Cc4ccccc4)CC3)cnc2s1	-1.8
Nc1ccc2oc(=O)c3ccccc3c2c1	2.7

Screens from PubChem BioAssay.
